From the supplement of paper PMC10849652
Targets with a hit are over-represented here; the source holds about 7,900 in all. About 0.6% of all pairs of compound and target were hits. Values without a mark were called inactive.

Columns and labels:
Test in all cases: log2 fold change, soluble protein after heating vs DMSO (PISA); higher = thermal stabilisation; K562 cells, 10 uM, 30 min; active = over 0.2 and 3.5 SD of the protein, either way, in both replicates (recomputed)
[1] = compound: CS(=O)(=O)c1ccc(-c2cnc(N)c(C(=O)Nc3ccccc3)n2)cc1
Method in brief: (§1)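 Soluble protein was quantified by TMTpro 16plex LC-MS/MS after channel sums were equalised. It was obtained as the supernatant after 21,000xg for 90 min from pooled aliquots of K562 cells (2×10^6 cells/mL, 10 μM compound, 30 min) heated for 3 min across 48°C-58°C and extracted in PBS with 0.5% NP-40 at 4°C. Thermal stability values are relative to control samples and come from duplicates. They are given as log2 fold changes.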

crizotinib = compound: C[C@@H](Oc1cc(-c2cnn(C3CCNCC3)c2)cnc1N)c1c(Cl)ccc(F)c1Cl [crizotinib]
Method in brief: as §1

[2] = compound: C[C@@H]1COCCN1C2=NC(=NC(=C2)C3(CC3)S(=O)(=O)C)C4=C5C=CNC5=CC=C4
Method in brief: as §1

[3] = compound: C[C@H](C1=CC=C(C=C1)C(=O)NC2=C3C=CNC3=NC=C2)N
Method in brief: as §1

duvelisib = compound: C[C@H](Nc1ncnc2nc[nH]c12)c1cc2cccc(Cl)c2c(=O)n1-c1ccccc1 [duvelisib]
Method in brief: as §1

gandotinib = compound: Cc1cc(Nc2cc(CN3CCOCC3)c3nc(C)c(Cc4ccc(Cl)cc4F)n3n2)n[nH]1 [gandotinib]
Method in brief: as §1

tozasertib = compound: Cc1cc(Nc2cc(N3CCN(C)CC3)nc(Sc3ccc(NC(=O)C4CC4)cc3)n2)n[nH]1 [tozasertib]
Method in brief: as §1

[4] = compound: Cc1cc(SCc2sc(-c3ccc(C(F)(F)F)cc3)nc2C)ccc1OCC(=O)O
Method in brief: as §1

doramapimod = compound: Cc1ccc(-n2nc(C(C)(C)C)cc2NC(=O)Nc2ccc(OCCN3CCOCC3)c3ccccc23)cc1 [doramapimod]
Method in brief: as §1

ispinesib = compound: Cc1ccc(C(=O)N(CCCN)[C@@H](c2nc3cc(Cl)ccc3c(=O)n2Cc2ccccc2)C(C)C)cc1 [ispinesib]
Method in brief: as §1

bafetinib = compound: Cc1ccc(NC(=O)c2ccc(CN3CC[C@H](N(C)C)C3)c(C(F)(F)F)c2)cc1Nc1nccc(-c2cncnc2)n1 [bafetinib]
Method in brief: as §1

[5] = compound: Cc1cccc(CC(=O)N2CCc3c2ccc(-c2cn(C)c4ncnc(N)c24)c3F)n1
Method in brief: as §1

nilotinib = compound: Cc1cn(-c2cc(NC(=O)c3ccc(C)c(Nc4nccc(-c5cccnc5)n4)c3)cc(C(F)(F)F)c2)cn1 [nilotinib]
Method in brief: as §1

[6] = compound: Cc1nc(Nc2n[nH]c3c2CN(C(=O)N[C@H](CN(C)C)c2ccccc2)C3(C)C)c2sccc2n1
Method in brief: as §1

dasatinib = compound: Cc1nc(Nc2ncc(C(=O)Nc3c(C)cccc3Cl)s2)cc(N2CCN(CCO)CC2)n1 [dasatinib]
Method in brief: as §1

[7] = compound: Cc1ncc(-c2ccnc(Nc3ccc(S(C)(=O)=O)cc3)n2)n1C(C)C
Method in brief: as §1

[8] = compound: Cn1cc(-c2ccc3c(c2)CCN3C(=O)Cc2cccc(C(F)(F)F)c2)c2c(N)ncnc21
Method in brief: as §1

[9] = compound: Cn1cc(-c2ccc3nnc(C(F)(F)c4ccc5ncccc5c4)n3n2)cn1
Method in brief: as §1

tipifarnib = compound: Cn1cncc1[C@@](N)(c1ccc(Cl)cc1)c1ccc2c(c1)c(-c1cccc(Cl)c1)cc(=O)n2C [tipifarnib]
Method in brief: as §1

mubritinib = compound: FC(F)(F)c1ccc(/C=C/c2nc(COc3ccc(CCCCn4ccnn4)cc3)co2)cc1 [mubritinib]
Method in brief: as §1

Sequence of UniProt Q01970 (Q01970 whole entry, looked up): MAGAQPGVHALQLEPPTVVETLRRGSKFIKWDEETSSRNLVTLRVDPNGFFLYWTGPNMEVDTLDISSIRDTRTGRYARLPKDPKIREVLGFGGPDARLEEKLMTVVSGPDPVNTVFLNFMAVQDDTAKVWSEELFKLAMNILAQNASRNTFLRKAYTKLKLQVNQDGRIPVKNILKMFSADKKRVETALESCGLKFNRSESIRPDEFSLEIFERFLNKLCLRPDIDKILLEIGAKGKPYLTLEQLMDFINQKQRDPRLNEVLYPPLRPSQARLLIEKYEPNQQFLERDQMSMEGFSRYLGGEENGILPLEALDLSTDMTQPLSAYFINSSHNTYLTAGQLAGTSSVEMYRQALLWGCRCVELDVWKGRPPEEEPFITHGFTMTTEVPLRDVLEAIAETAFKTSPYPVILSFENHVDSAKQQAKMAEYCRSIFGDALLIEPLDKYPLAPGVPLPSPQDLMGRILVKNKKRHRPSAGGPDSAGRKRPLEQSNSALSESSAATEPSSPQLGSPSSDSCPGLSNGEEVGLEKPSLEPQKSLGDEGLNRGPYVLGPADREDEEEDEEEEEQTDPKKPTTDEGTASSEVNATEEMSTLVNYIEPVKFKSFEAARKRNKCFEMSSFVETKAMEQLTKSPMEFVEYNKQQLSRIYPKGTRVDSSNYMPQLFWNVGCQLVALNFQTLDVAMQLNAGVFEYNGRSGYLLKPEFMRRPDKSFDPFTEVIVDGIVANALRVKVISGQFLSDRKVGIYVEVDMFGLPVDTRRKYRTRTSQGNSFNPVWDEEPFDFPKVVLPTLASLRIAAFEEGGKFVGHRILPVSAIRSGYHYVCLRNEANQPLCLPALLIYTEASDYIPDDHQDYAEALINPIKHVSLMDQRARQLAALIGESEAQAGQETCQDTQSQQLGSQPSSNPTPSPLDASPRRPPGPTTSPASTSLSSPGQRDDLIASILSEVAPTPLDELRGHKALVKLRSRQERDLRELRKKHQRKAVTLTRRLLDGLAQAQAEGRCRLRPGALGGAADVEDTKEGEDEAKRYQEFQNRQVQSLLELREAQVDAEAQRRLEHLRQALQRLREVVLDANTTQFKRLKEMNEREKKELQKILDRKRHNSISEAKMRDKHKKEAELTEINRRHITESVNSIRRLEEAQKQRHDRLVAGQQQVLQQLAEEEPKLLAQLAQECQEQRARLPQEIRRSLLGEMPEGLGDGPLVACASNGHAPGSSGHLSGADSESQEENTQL
Sequence of UniProt P42338 (P42338 whole entry, looked up): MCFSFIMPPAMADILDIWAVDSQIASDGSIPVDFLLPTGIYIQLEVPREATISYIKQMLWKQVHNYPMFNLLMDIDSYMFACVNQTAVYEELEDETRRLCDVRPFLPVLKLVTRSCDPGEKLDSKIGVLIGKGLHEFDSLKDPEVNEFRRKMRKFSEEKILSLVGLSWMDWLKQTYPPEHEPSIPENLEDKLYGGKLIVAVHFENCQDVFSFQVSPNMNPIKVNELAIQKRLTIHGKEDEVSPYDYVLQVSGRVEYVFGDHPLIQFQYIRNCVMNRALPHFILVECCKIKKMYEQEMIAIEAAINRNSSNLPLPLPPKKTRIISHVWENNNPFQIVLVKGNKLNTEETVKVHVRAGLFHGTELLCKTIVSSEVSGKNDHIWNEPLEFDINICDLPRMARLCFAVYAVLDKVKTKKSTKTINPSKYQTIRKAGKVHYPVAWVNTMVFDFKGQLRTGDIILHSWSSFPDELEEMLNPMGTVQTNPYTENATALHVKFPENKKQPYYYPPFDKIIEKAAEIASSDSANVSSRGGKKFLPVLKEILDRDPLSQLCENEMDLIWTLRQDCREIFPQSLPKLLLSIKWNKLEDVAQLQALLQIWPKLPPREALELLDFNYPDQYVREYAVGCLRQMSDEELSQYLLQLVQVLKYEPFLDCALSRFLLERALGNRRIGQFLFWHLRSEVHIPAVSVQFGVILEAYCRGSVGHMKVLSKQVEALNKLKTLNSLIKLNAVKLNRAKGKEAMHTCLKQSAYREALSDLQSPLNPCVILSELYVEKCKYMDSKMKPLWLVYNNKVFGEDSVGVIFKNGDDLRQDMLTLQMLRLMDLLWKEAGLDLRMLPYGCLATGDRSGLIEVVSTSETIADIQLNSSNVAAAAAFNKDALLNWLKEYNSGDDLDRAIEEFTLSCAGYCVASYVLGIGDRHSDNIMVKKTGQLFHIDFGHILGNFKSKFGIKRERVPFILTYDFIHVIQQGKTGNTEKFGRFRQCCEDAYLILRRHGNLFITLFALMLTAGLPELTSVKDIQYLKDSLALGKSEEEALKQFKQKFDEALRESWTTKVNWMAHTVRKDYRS
Sequence of UniProt Q15365 (Q15365 whole entry, looked up): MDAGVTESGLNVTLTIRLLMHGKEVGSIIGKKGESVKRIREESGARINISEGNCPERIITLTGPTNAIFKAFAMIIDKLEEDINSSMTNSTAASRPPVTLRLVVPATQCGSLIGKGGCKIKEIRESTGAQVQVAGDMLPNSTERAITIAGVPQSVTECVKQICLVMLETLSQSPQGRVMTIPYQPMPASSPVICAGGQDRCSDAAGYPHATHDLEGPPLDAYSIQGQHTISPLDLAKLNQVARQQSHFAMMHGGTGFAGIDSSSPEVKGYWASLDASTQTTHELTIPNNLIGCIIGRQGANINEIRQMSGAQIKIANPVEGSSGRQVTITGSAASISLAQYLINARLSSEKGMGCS
Sequence of UniProt P09884 (P09884 whole entry, looked up): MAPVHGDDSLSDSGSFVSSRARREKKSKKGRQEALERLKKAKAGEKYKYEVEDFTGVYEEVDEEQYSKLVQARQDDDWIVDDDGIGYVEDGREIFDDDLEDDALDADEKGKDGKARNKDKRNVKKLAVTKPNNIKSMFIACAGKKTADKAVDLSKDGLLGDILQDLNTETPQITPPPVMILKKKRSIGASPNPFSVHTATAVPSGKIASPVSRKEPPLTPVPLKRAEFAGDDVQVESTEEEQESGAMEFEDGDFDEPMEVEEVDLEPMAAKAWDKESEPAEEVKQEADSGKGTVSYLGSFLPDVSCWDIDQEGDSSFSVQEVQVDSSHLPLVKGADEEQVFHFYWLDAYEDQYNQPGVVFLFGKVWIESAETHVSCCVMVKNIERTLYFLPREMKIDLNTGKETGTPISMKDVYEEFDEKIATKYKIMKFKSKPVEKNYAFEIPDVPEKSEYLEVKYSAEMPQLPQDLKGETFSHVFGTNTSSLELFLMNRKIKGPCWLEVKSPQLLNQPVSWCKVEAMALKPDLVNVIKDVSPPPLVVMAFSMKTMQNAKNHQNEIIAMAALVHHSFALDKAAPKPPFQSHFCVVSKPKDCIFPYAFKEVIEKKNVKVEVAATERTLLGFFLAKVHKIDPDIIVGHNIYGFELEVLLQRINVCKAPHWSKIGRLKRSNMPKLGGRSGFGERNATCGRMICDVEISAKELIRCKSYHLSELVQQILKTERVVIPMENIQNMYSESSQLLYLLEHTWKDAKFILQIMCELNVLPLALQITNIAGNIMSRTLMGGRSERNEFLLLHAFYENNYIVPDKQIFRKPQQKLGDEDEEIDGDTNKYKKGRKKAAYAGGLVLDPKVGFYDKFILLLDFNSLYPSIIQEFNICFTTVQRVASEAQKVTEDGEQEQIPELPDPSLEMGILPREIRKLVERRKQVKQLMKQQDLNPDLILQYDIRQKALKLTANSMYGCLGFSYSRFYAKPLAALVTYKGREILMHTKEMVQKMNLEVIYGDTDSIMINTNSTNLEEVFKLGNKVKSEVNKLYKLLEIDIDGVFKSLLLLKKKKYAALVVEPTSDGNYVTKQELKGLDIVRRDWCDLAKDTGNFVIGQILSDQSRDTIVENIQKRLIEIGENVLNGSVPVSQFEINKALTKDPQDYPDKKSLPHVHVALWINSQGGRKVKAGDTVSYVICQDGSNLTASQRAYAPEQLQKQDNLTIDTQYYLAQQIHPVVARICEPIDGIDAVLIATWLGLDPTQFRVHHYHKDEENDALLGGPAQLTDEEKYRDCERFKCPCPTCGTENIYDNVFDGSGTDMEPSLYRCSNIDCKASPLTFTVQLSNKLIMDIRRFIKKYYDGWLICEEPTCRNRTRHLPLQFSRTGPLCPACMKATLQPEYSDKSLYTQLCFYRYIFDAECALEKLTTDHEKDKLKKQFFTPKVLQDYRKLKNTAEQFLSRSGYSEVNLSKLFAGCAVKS
Sequence of UniProt Q96KB5 (Q96KB5 whole entry, looked up): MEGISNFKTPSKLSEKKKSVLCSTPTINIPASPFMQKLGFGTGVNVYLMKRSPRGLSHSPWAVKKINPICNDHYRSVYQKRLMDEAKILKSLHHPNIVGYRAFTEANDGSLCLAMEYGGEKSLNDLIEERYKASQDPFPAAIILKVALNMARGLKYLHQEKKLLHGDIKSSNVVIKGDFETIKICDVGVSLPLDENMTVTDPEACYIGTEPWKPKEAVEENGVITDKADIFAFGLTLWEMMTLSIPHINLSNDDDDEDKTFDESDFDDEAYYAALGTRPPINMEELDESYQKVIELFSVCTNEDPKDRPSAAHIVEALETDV
Sequence of UniProt Q9H5K3 (Q9H5K3 whole entry, looked up): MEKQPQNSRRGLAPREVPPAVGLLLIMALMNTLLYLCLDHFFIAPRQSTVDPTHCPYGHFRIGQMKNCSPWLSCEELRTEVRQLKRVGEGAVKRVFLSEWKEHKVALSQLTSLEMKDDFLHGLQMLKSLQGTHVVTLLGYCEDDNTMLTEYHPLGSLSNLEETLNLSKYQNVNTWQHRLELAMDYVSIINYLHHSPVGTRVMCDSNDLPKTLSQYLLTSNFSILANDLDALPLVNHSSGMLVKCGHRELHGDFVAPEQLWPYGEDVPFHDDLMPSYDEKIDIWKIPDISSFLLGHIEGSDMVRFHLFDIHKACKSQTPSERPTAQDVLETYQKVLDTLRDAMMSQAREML
Sequence of UniProt Q8TAP8 (Q8TAP8 whole entry, looked up): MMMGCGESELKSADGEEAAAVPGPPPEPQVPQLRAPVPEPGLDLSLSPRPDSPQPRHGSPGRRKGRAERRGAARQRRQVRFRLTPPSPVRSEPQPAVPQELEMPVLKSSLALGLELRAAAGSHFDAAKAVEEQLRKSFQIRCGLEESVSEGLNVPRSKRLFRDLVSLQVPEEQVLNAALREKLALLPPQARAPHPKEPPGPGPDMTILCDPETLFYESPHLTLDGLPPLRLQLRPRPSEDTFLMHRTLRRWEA

| Target | log2 fold change [1] | log2 fold change (crizotinib) | log2 fold change [2] | log2 fold change [3] | log2 fold change (duvelisib) | log2 fold change (gandotinib) | log2 fold change (tozasertib) | log2 fold change [4] | log2 fold change (doramapimod) | log2 fold change (ispinesib) | log2 fold change (bafetinib) | log2 fold change [5] | log2 fold change (nilotinib) | log2 fold change [6] | log2 fold change (dasatinib) | log2 fold change [7] | log2 fold change [8] | log2 fold change [9] | log2 fold change (tipifarnib) | log2 fold change (mubritinib) |
| --- | --- | --- | --- | --- | --- | --- | --- | --- | --- | --- | --- | --- | --- | --- | --- | --- | --- | --- | --- | --- |
| POLR3K (UniProt Q9Y2Y1) | -0.026 | 0.015 | 0.035 | -0.027 | 0.067 | 0.066 | -0.011 | -0.059 | 0.038 | -0.075 | -0.006 | -0.039 | 0.035 | -0.003 | 0.098 | 0.01 | -0.02 | -0.021 | 0.033 | -0.088 |
| PECAM1 (UniProt P16284) | 0.086 | 0.145 | 0.157 | 0.034 | 0.08 | -0.001 | -0.105 | -0.03 | -0.025 | 0.099 | -0.075 | -0.011 | 0.087 | 0.097 | 0.031 | 0 | -0.019 | -0.013 | 0.015 | 0.022 |
| PIK3CB (UniProt P42338) | 0.043 | -0.077 | 0.064 | 0.034 | 0.318 (active) | -0.041 | -0.075 | 0.06 | 0 | -0.057 | -0.075 | 0.028 | -0.084 | -0.056 | -0.209 | 0.034 | -0.002 | 0.049 | -0.105 | 0.037 |
| POLA1 (UniProt P09884) | 0.01 | -0.041 | 0.065 | -0.048 | 0.046 | -0.069 | 0.083 | 0.09 | -0.029 | -0.036 | 0.021 | 0.021 | -0.043 | -0.033 | -0.173 | 0.01 | 0.019 | 0.014 | -0.091 | 0.064 |
| PPP1R35 (UniProt Q8TAP8) | -0.025 | -0.036 | 0.179 | -0.037 | -0.071 | 0.044 | 0.007 | 0.025 | 0.024 | -0.058 | -0.039 | 0.058 | 0.008 | -0.031 | -0.04 | -0.095 | -0.024 | -0.042 | -0.022 | 0.065 |
| PLCB3 (UniProt Q01970) | 0 | -0.07 | 0.014 | 0.013 | 0.019 | 0.031 | 0.041 | 0.034 | 0.014 | -0.078 | -0.059 | -0.084 | -0.104 | 0.033 | -0.092 | -0.006 | -0.006 | 0.061 | -0.039 | 0.003 |
| PRKCQ (UniProt Q04759) | 0.021 | -0.238 | 0.037 | -0.374 (active) | 0.022 | -0.165 | -0.033 | 0.023 | 0.038 | -0.106 | -0.027 | 0.024 | -0.051 | -0.821 (active) | -0.171 | 0.003 | 0.069 | 0.031 | -0.134 | 0.12 |
| PCID2 (UniProt Q5JVF3) | 0.157 | -0.171 | -0.138 | 0.246 | -0.02 | -0.149 | -0.028 | 0.058 | -0.005 | -0.096 | 0.07 | 0.078 | -0.013 | -0.061 | -0.254 | -0.02 | 0.038 | -0.036 | -0.071 | 0.109 |
| PBK (UniProt Q96KB5) | 0.048 | -0.046 | 0.051 | 0.134 | 0.006 | -0.136 | 0.109 | 0.157 | 0.015 | -0.066 | 0.064 | 0.064 | -0.053 | -0.152 | -0.084 | 0.078 | -0.004 | 0.059 | -0.067 | -0.06 |
| PRIM2 (UniProt P49643) | 0.078 | -0.063 | 0.154 | 0.066 | -0.038 | 0.07 | 0.059 | 0.145 | -0.06 | -0.061 | 0.007 | -0.019 | -0.063 | -0.06 | -0.128 | 0.021 | 0.015 | 0.046 | -0.018 | 0.101 |
| PSMD9 (UniProt O00233) | -0.041 | -0.069 | 0.022 | -0.059 | 0.038 | -0.018 | -0.03 | -0.026 | 0.001 | 0.016 | -0.038 | 0.199 | -0.011 | 0.016 | 0.037 | 0.008 | 0.018 | 0.034 | 0.04 | 0.009 |
| POLD3 (UniProt Q15054) | 0.177 | -0.055 | 0.155 | -0.076 | 0.018 | -0.049 | 0.048 | 0.008 | -0.012 | -0.123 | 0.846 | 0.058 | -0.014 | -0.052 | -0.068 | 0.096 | 0.028 | 0.044 | -0.01 | 0.024 |
| PCBP1 (UniProt Q15365) | 0.012 | 0 | 0.094 | -0.012 | 0.042 | -0.12 | 0.047 | 0.07 | -0.016 | 0.028 | -0.007 | 0.033 | -0.057 | -0.086 | -0.111 | -0.026 | 0.064 | -0.004 | -0.119 | -0.011 |
| PRKACA (UniProt P17612) | 0.009 | -0.088 | 0.046 | 0.043 | -0.02 | -0.105 | -0.014 | 0.112 | 0.019 | 0.053 | -0.044 | 0.107 | -0.038 | 0.71 (active) | -0.107 | -0.051 | 0.01 | -0.117 | -0.036 | 0.066 |
| PLBD2 (UniProt Q8NHP8) | 0.014 | -0.07 | 0.044 | -0.008 | 0.045 | 0.003 | 0.015 | -0.028 | 0.022 | -0.088 | -0.173 | -0.056 | -0.011 | 0.024 | -0.013 | -0.052 | 0.017 | 0.044 | 0.093 | 0.056 |
| POMK (UniProt Q9H5K3) | -0.013 | -0.044 | -0.034 | 0.086 | 0.062 | 0.027 | 0.024 | 0.092 | 0.108 | -0.203 | -0.057 | 0.067 | -0.032 | -0.029 | -0.05 | 0.016 | 0 | 0.034 | -0.044 | -0.126 |
